Test results from the supplement of paper PMC10849652.
Targets with a hit are over-represented here; the source holds about 7,900 in all. About 0.6% of all pairs of compound and target were hits.

Experiments:
Experiment in all cases: log2 fold change, soluble protein after heating vs DMSO (PISA); higher = thermal stabilisation; K562 cells, 10 uM, 30 min; active = over 0.2 and 3.5 SD of the protein, either way, in both replicates (recomputed)
erlotinib = compound: C#Cc1cccc(Nc2ncnc3cc(OCCOC)c(OCCOC)cc23)c1 [erlotinib]
Procedure, shortened: (§1)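 Quantification of soluble protein used TMTpro 16plex LC-MS/MS, with channel sums equalised. Samples were the supernatant after 21,000xg for 90 min of pooled aliquots from K562 cells (2×10^6 cells/mL) treated with 10 μM compound for 30 min, heated for 3 min over 48°C-58°C, and extracted in PBS with 0.5% NP-40 at 4°C. Values, from duplicates, describe thermal stability against control samples on a log2 fold-change scale.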

[1] = compound: C/C(=N\NC(=O)C1=CC(=CC=C1)S(=O)(=O)N2CCOCC2)/C3=C(C=CC(=C3)Cl)O
Procedure, shortened: as §1

[2] = compound: C1=CC(=C(C=C1Cl)C2=NC3=NC=CN=C3C(=N2)NC4=CC=NC=C4)F
Procedure, shortened: as §1

[3] = compound: C1=CC(=CC=C1C2=NC3=C(N2)C=C(C=C3)C(=O)N)OC4=CC=C(C=C4)Cl
Procedure, shortened: as §1

[4] = compound: C1=CC2=C(C=CC(=C2)/C=C\3/C(=O)NC(=NCC4=CC=CS4)S3)N=C1
Procedure, shortened: as §1

[5] = compound: C1=CC2=NC=CN=C2C=C1/C=C/3\C(=O)NC(=O)S3
Procedure, shortened: as §1

[6] = compound: C1=CC=C(C=C1)C2=NC(=C(N2)C3=CC=NC=C3)C4=CC(=C(C=C4)Cl)O
Procedure, shortened: as §1

[7] = compound: C1=CC=C2C(=C1)C3=NNC4=CC=CC(=C43)C2=O
Procedure, shortened: as §1

[8] = compound: C1CCN(C1)C(=O)NC2=CC=CC(=C2)NC3=NC=C(C(=N3)NCCC4=CN=CN4)Br
Procedure, shortened: as §1

[9] = compound: C1CN(CCC1(CC2=CC=C(C=C2)Cl)N)C3=NC=NC4=C3C=CN4
Procedure, shortened: as §1

IRAK-1-4 Inhibitor I = compound: C1COCCN1CCN2C3=CC=CC=C3N=C2NC(=O)C4=CC(=CC=C4)[N+](=O)[O-] [IRAK-1-4 Inhibitor I]
Procedure, shortened: as §1

ibrutinib = compound: C=CC(=O)N1CCC[C@@H](n2nc(-c3ccc(Oc4ccccc4)cc3)c3c(N)ncnc32)C1 [ibrutinib]
Procedure, shortened: as §1

[10] = compound: CC(=O)c1cnc2ccc(-c3cc(Cl)c(O)c(Cl)c3)nc2c1N[C@H]1CC[C@H](CN(C)C)CC1
Procedure, shortened: as §1

ralimetinib = compound: CC(C)(C)Cn1c(N)nc2ccc(-c3[nH]c(C(C)(C)C)nc3-c3ccc(F)cc3)nc21 [ralimetinib]
Procedure, shortened: as §1

[11] = compound: CC(C)(O)CC(=O)NCCn1ccc2ncnc(Nc3ccc(Oc4cccc(C(F)(F)F)c4)c(Cl)c3)c21
Procedure, shortened: as §1

[12] = compound: CC(C)C1=C2N=C(C=C(N2N=C1)NCC3=CC=CC=C3)NCCCCCCN
Procedure, shortened: as §1

[13] = compound: CC(C)C[C@@H](C=O)NC(=O)[C@H](CC(C)C)NC(=O)[C@H](CC(C)C)NC(=O)OCc1ccccc1
Procedure, shortened: as §1

pinometostat = compound: CC(C)N(C[C@H]1O[C@@H](n2cnc3c(N)ncnc32)[C@H](O)[C@@H]1O)[C@H]1C[C@@H](CCc2nc3cc(C(C)(C)C)ccc3[nH]2)C1 [pinometostat]
Procedure, shortened: as §1

[14] = compound: CC1=C(C(CC(=O)N1)C2=CC=C(C=C2)C(F)(F)F)C(=O)NC3=C(C=C4C(=C3)C=NN4)F
Procedure, shortened: as §1

[15] = compound: CC1=C(C2=C(C=C1)C(=O)C3=CC=CC=C3N2CCCN)C
Procedure, shortened: as §1

Measured: log2 fold change

CHEK1 (UniProt O14757)
Chain of UniProt O14757 (O14757 whole entry, looked up): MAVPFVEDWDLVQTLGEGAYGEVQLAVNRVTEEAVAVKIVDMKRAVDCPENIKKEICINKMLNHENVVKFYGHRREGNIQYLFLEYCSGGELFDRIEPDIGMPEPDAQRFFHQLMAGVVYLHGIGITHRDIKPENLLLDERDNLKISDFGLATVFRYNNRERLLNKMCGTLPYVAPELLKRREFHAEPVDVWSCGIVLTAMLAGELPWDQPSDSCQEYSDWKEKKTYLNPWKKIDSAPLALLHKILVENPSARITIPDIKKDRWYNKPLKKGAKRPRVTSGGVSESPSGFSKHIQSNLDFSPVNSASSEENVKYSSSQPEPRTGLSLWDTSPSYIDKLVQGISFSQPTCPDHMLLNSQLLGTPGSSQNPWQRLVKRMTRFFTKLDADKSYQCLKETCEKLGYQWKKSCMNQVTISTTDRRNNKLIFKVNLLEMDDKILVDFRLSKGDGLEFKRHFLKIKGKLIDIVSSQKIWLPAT
active: [8] -0.303
inactive: erlotinib 0.03 | [1] 0.047 | [2] 0.029 | [3] 0.012 | [4] 0.246 | [5] 0 | [6] -0.026 | [7] -0.099 | [9] -0.089 | IRAK-1-4 Inhibitor I -0.018 | ibrutinib -0.014 | [10] 0 | ralimetinib -0.076 | [11] -0.055 | [12] 0.003 | [13] 0.056 | pinometostat 0.018 | [14] 0.017 | [15] -0.029

CHAC2 (UniProt Q8WUX2)
Chain of UniProt Q8WUX2 (Q8WUX2 whole entry, looked up): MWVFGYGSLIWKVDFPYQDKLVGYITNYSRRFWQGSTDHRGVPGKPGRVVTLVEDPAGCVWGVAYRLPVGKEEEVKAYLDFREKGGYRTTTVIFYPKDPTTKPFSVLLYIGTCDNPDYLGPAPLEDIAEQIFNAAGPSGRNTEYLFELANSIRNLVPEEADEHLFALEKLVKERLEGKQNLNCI
inactive: erlotinib 0.025 | [1] -0.011 | [2] 0.001 | [3] -0.012 | [4] -0.003 | [5] -0.033 | [6] -0.018 | [7] 0.001 | [8] -0.025 | [9] 0.093 | IRAK-1-4 Inhibitor I 0.038 | ibrutinib -0.058 | [10] -0.009 | ralimetinib -0.021 | [11] 0.085 | [12] 0.03 | [13] 0 | pinometostat 0.01 | [14] -0.061 | [15] -0.036

CERS2 (UniProt Q96G23)
active: [12] -0.425
inactive: erlotinib 0.032 | [1] 0.001 | [2] 0.013 | [3] 0.007 | [4] 0.004 | [5] 0.033 | [6] 0.01 | [7] -0.025 | [8] 0.074 | [9] 0.087 | IRAK-1-4 Inhibitor I 0.06 | ibrutinib -0.013 | [10] 0.125 | ralimetinib -0.026 | [11] -0.176 | [13] 0.034 | pinometostat 0.042 | [14] 0.003 | [15] -0.04

CD151 (UniProt P48509)
Chain of UniProt P48509 (P48509 whole entry, looked up): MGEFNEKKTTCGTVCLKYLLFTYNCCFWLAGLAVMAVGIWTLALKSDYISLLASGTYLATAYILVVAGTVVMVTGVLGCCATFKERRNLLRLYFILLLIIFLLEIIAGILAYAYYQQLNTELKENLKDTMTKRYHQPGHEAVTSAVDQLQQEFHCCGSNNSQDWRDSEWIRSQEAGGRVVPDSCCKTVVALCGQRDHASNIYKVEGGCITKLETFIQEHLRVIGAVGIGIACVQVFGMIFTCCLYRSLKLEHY
inactive: erlotinib -0.035 | [1] 0.029 | [2] 0.045 | [3] 0.103 | [4] -0.021 | [5] 0.069 | [6] 0.021 | [7] -0.125 | [8] -0.021 | [9] 0.113 | IRAK-1-4 Inhibitor I -0.077 | ibrutinib 0.012 | [10] 0.025 | ralimetinib 0.013 | [11] -0.021 | [12] -0.017 | [13] 0.027 | pinometostat -0.054 | [14] 0.082 | [15] 0.083

COCH (UniProt O43405)
Chain of UniProt O43405 (O43405 whole entry, looked up): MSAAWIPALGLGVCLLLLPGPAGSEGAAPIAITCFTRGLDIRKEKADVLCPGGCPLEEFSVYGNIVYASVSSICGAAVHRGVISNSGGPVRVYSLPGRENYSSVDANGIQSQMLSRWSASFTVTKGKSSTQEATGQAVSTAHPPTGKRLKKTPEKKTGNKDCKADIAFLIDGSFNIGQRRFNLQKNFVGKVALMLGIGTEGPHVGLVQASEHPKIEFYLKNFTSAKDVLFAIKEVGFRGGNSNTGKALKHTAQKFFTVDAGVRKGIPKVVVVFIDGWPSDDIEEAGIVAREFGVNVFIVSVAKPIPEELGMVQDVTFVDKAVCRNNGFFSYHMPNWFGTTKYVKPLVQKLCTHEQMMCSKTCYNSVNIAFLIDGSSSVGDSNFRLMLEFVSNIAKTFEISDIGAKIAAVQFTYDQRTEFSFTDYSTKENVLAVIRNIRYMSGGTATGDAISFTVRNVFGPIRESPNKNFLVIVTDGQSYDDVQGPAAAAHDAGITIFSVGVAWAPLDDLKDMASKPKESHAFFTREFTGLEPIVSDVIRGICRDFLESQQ
active: [11] 0.331
inactive: erlotinib -0.083 | [1] -0.028 | [2] -0.044 | [3] 0.007 | [4] -0.098 | [5] 0.007 | [6] -0.002 | [7] -0.072 | [8] -0.043 | [9] -0.101 | IRAK-1-4 Inhibitor I 0.001 | ibrutinib 0.058 | [10] 0.045 | ralimetinib 0.041 | [12] 0.021 | [13] -0.019 | pinometostat 0.043 | [14] -0.072 | [15] -0.353

CMTR1 (UniProt Q8N1G2)
inactive: erlotinib -0.005 | [1] 0.105 | [2] 0.031 | [3] 0.013 | [4] 0.048 | [5] 0.012 | [6] 0.012 | [7] 0.036 | [8] 0.01 | [9] 0.018 | IRAK-1-4 Inhibitor I -0.007 | ibrutinib -0.011 | [10] -0.014 | ralimetinib -0.026 | [11] -0.024 | [12] -0.011 | [13] -0.002 | pinometostat -0.029 | [14] -0.007 | [15] 0.169

CDK1 (UniProt P06493)
Chain of UniProt P06493 (P06493 whole entry, looked up): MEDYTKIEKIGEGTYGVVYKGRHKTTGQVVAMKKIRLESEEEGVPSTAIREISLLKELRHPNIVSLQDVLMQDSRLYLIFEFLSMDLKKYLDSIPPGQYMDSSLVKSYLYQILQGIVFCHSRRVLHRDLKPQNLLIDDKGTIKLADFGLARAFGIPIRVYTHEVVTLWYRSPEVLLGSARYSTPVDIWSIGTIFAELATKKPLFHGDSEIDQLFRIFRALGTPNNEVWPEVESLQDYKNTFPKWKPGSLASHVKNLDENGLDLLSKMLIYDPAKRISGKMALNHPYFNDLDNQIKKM
inactive: erlotinib 0.045 | [1] 0.06 | [2] 0.021 | [3] 0.003 | [4] -0.054 | [5] 0.018 | [6] 0.003 | [7] -0.003 | [8] 0.007 | [9] -0.009 | IRAK-1-4 Inhibitor I 0 | ibrutinib -0.046 | ralimetinib -0.031 | [11] -0.051 | [12] -0.02 | [13] 0.051 | pinometostat 0 | [14] 0.012 | [15] -0.021
active: [10] -0.401

CKB (UniProt P12277)
Chain of UniProt P12277 (P12277 whole entry, looked up): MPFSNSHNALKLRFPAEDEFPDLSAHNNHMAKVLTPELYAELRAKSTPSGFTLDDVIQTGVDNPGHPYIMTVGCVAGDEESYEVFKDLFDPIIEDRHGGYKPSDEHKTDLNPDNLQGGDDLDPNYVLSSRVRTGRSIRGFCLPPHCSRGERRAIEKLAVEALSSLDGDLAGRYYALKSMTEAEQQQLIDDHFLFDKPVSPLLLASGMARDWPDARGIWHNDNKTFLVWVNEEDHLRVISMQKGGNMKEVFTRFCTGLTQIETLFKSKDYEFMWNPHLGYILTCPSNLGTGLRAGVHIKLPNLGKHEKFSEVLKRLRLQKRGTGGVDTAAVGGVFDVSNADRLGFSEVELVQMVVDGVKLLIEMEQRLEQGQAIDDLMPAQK
inactive: erlotinib 0.011 | [1] 0.045 | [2] 0.052 | [3] 0.035 | [4] 0.018 | [5] -0.038 | [6] 0.01 | [7] 0.065 | [8] 0.022 | [9] 0.027 | IRAK-1-4 Inhibitor I 0.014 | ibrutinib -0.024 | [10] -0.009 | ralimetinib -0.01 | [11] -0.077 | [12] -0.045 | [13] 0.021 | pinometostat -0.02 | [14] -0.014 | [15] 0.059

CIT isoform 4 (UniProt O14578)
active: [10] -0.462
inactive: erlotinib -0.015 | [1] 0.045 | [2] -0.044 | [3] 0 | [4] -0.176 | [5] 0.13 | [6] -0.027 | [7] -0.002 | [8] -0.037 | [9] 0.021 | IRAK-1-4 Inhibitor I -0.013 | ibrutinib -0.057 | ralimetinib -0.008 | [11] -0.077 | [12] -0.021 | [13] 0.045 | pinometostat -0.005 | [14] 0.045 | [15] 0.118

CPSF6 isoform 2 (UniProt Q16630)
active: [10] -0.599
inactive: erlotinib 0.023 | [1] 0.079 | [2] -0.072 | [3] 0.122 | [4] -0.04 | [5] -0.026 | [6] -0.002 | [7] -0.016 | [8] -0.021 | [9] -0.135 | IRAK-1-4 Inhibitor I -0.047 | ibrutinib 0 | ralimetinib -0.017 | [11] 0.02 | [12] -0.029 | [13] -0.053 | pinometostat 0.004 | [14] -0.042 | [15] 0.195

COPS3 (UniProt Q9UNS2)
inactive: erlotinib -0.019 | [1] 0.035 | [2] 0.091 | [3] 0.016 | [4] 0.055 | [5] 0.01 | [6] -0.009 | [7] 0.007 | [8] 0.014 | [9] 0.014 | IRAK-1-4 Inhibitor I 0.029 | ibrutinib 0.011 | [10] -0.023 | ralimetinib -0.096 | [11] -0.014 | [12] 0.028 | [13] -0.065 | pinometostat -0.046 | [14] -0.007 | [15] -0.003

CHD4 isoform 2 (UniProt Q14839)
inactive: erlotinib 0.042 | [1] 0.103 | [2] -0.011 | [3] -0.007 | [4] 0.029 | [5] 0.034 | [6] 0.044 | [7] -0.08 | [8] -0.047 | [9] -0.1 | IRAK-1-4 Inhibitor I -0.198 | ibrutinib -0.106 | [10] -0.215 | ralimetinib 0.112 | [11] -0.067 | [13] 0.045 | pinometostat 0.07 | [14] 0.013 | [15] -0.057
active: [12] -0.313

COX6B1 (UniProt P14854)
Chain of UniProt P14854 (P14854 whole entry, looked up): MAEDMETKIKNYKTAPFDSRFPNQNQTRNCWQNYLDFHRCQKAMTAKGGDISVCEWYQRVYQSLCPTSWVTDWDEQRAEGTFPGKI
inactive: erlotinib 0.027 | [1] 0.011 | [2] 0.247 | [3] -0.045 | [4] 0.118 | [5] 0.048 | [6] 0 | [7] -0.037 | [8] -0.003 | [9] -0.019 | IRAK-1-4 Inhibitor I -0.046 | ibrutinib -0.038 | [10] -0.013 | ralimetinib -0.144 | [11] -0.103 | [12] 0.038 | [13] -0.01 | pinometostat 0.017 | [14] 0.045 | [15] 0.103

CSNK1D (UniProt P48730)
Chain of UniProt P48730 (P48730 whole entry, looked up): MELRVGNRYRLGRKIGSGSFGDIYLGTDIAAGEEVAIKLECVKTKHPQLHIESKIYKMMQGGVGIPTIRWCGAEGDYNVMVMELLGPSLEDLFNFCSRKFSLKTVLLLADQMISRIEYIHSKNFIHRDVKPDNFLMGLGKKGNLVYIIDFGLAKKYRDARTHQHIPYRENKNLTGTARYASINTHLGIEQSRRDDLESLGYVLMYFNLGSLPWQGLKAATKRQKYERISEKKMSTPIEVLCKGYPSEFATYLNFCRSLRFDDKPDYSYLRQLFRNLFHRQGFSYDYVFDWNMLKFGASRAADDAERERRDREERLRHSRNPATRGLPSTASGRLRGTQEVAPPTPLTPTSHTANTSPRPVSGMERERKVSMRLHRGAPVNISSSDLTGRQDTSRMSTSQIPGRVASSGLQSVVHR
active: [10] 0.768
inactive: erlotinib 0.033 | [1] -0.02 | [2] -0.143 | [3] 0.011 | [4] -0.05 | [5] 0.051 | [6] 0.165 | [7] 0.258 | [8] -0.035 | [9] -0.086 | IRAK-1-4 Inhibitor I -0.041 | ibrutinib 0.002 | ralimetinib 0.216 | [11] -0.001 | [12] -0.138 | [13] 0.077 | pinometostat 0.13 | [14] 0.019 | [15] 0.063

CCNT1 (UniProt O60563)
Chain of UniProt O60563 (O60563 whole entry, looked up): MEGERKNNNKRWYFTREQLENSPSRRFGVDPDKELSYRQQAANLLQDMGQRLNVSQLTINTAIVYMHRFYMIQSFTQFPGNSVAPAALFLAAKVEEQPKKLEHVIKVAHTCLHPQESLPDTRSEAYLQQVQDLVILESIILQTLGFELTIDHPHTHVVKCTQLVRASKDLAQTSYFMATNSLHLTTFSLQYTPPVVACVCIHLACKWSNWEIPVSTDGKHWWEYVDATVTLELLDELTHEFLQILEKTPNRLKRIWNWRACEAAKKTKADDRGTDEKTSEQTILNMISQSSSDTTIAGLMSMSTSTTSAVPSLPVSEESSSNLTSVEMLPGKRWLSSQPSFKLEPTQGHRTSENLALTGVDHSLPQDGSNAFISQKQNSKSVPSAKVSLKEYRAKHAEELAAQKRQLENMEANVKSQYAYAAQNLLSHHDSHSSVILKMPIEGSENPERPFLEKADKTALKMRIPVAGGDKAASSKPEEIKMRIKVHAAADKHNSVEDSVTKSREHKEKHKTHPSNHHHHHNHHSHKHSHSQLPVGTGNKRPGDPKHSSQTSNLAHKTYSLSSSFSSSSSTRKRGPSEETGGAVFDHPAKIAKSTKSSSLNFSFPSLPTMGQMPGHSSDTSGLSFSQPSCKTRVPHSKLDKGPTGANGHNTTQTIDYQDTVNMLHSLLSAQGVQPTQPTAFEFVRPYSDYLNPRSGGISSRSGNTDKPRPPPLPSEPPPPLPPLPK
inactive: erlotinib -0.026 | [1] 0.036 | [2] -0.141 | [3] 0.047 | [4] -0.041 | [5] -0.05 | [6] -0.129 | [7] -0.084 | [8] -0.014 | [9] -0.059 | IRAK-1-4 Inhibitor I -0.004 | ibrutinib 0.001 | ralimetinib 0.054 | [11] 0.042 | [13] 0.105 | pinometostat 0.213 | [14] -0.003 | [15] -0.112
active: [10] -0.603 | [12] -0.375

CPD (UniProt O75976)
Chain of UniProt O75976 (O75976 whole entry, looked up): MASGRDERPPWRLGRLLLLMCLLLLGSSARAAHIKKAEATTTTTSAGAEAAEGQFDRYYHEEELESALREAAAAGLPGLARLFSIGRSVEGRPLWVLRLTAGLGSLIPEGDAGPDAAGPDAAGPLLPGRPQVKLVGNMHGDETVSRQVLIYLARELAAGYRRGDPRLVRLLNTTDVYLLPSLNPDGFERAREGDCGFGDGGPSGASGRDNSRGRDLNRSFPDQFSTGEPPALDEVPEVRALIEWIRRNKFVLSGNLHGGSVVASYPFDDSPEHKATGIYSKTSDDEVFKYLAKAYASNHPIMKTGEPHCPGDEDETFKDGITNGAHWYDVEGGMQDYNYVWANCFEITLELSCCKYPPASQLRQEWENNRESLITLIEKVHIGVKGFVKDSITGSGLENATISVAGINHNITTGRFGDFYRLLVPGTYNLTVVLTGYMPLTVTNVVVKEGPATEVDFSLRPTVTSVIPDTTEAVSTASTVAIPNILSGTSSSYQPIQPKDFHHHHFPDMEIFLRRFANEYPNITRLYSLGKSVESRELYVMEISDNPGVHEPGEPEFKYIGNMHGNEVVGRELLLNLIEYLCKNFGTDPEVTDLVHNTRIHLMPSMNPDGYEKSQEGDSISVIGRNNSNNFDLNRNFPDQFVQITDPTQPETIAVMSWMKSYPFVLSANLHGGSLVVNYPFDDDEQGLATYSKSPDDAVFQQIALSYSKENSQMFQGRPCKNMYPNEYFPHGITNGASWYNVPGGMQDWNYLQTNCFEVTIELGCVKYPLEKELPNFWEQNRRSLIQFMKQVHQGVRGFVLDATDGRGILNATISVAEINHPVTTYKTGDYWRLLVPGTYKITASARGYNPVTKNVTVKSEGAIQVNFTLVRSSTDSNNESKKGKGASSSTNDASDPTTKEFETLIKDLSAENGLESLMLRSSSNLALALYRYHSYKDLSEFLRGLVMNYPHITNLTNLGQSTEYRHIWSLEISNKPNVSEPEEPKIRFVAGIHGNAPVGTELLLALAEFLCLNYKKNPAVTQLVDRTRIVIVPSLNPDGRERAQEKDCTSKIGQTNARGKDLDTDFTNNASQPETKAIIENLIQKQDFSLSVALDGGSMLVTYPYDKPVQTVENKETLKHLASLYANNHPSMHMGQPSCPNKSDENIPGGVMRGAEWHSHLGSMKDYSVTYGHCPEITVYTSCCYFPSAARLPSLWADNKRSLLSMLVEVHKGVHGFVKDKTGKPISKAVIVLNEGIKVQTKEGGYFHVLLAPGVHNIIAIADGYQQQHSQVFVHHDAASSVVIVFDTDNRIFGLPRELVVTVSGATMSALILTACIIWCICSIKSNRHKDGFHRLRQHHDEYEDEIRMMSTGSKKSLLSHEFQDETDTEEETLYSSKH
inactive: erlotinib -0.025 | [1] -0.08 | [2] 0.009 | [3] 0.028 | [4] 0.055 | [5] 0.011 | [6] -0.007 | [7] -0.041 | [8] -0.045 | [9] 0.008 | IRAK-1-4 Inhibitor I -0.011 | ibrutinib -0.018 | [10] -0.015 | ralimetinib -0.03 | [11] -0.058 | [12] -0.126 | [13] 0.077 | pinometostat 0.002 | [14] 0.04 | [15] -0.019
